# Bioassay records as filed in PubChem.
# Sampled rows, rich in hits. Any-hit rate of the full collection: about 7.6%.
# p53 reactivation: re-activators of mutant p53; Potency, µM (titrated, usually from 92.2 µM), without a hit: at the highest dose activity change, positive = activation, most hits filed as activators; H1299 p53-A138V BP100-luciferase reporter, luminescence, 24 h; 0.063% of 320,000 active; note: potency is the fitted concentration of half-maximal effect; % of control where 0% means no effect; nearly all actives have a fitted effect of over 45% in size
#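 p53-null H1299 cells stably carrying temperature-sensitive p53-A138V and a BP100-luciferase reporter were pinned with compounds (4-point, 1:5 series) and held 24 hrs at 37 deg C. Luminescence was read 10 min after detection reagent.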
# Giardia kill: Giardia lamblia killing. Giardia lamblia trophozoite viability. activity change, % at 7.66 µM, hits read low. 0.15% of 340,000 active; in the data active = activity change below about -80%; inconclusive = between about -30% and that limit;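 note: parasites exposed to compound for two days anaerobically before the ATP read; % is set by controls: 0 for no effect and ±100 for the full control effect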
#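 Killing of trophozoites was scored by loss of ATP luminescence after a 48 hrs anaerobic exposure to compounds at 37 deg C, using 100 cells per well.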
# Gal4-VP16 FLuc: inhibits Gal4-VP16 luciferase reporter, ROR gamma counter-screen. Potency, µM (highest dose often 53.6 µM), for the others: at the highest dose activity, negative = inhibition, hits mostly inhibitors. AID 2546. Drosophila S2 Gal4-VP16 UAS-luciferase, luminescence, 20 h. 3.5% of 310,000 active;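 note: Gal4-VP16 expression switched on by copper sulfate through the metallothionein promoter; potency is the fitted concentration of half-maximal effect; % is set by controls: 0 for no effect and ±100 for the full control effect; nearly all actives have a fitted effect of over 50% in size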
# BRCA1 expr up: activators of BRCA1 expression; MCF7-BRCA1-FFLuc reporter, luminescence, 48 h; response scale: scaled: vehicle 0%, 10 µM genistein 100%; Potency, µM (titrated, usually from 46.1 µM), without a hit: at the top dose activation, usual class: activators; 1.1% of 380,000 active; note: potency is the fitted concentration of half-maximal effect; nearly all actives have a fitted effect of over 80% in size
#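 First, MCF7-BRCA1-FFLuc cells (2000/well) attach for 2 h; next, compounds are pin-added and incubated 48 h at 37 °C; finally, luciferase reagent is added and luminescence read after 15 min.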
# ELG1 DNA repair: ELG1-dependent DNA repair inhibition | AID 504467 | Potency, µM (titrated, usually from 46.1 µM), without a hit: top-dose activity change, negative = inhibition, hits mostly inhibitors | HEK293T ELG1-luciferase reporter, luminescence, 16 h; DNA damage induced by 5-fluorouridine | 2.3% of 330,000 active; note: potency is the fitted concentration of half-maximal effect; % is set by controls: 0 for no effect and ±100 for the full control effect; nearly all actives have a fitted effect of over 55% in size
#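 In this reporter screen, reduction of luminescence relative to DMSO vehicle indicated activity. Compounds and 5-fluorouridine were added together to 2,000 cells per well, incubated for 16 hr at 37 °C, then developed with ONE-Glo.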
# RORg inh: blocks mouse ROR gamma transcriptional activity; Potency, µM (titrated, usually from 53.6 µM), for the others: top-dose activity change, negative = inhibition, hits mostly inhibitors; AID 2551; P51450; 5.4% of 310,000 active; Drosophila S2 Gal4-RORgamma UAS-luciferase reporter, 20 h; note: potency is the fitted concentration of half-maximal effect; % is set by controls: 0 for no effect and ±100 for the full control effect; nearly all actives have a fitted effect of over 60% in size
# Target sequence (P51450 whole entry, looked up, the tested form may be a part): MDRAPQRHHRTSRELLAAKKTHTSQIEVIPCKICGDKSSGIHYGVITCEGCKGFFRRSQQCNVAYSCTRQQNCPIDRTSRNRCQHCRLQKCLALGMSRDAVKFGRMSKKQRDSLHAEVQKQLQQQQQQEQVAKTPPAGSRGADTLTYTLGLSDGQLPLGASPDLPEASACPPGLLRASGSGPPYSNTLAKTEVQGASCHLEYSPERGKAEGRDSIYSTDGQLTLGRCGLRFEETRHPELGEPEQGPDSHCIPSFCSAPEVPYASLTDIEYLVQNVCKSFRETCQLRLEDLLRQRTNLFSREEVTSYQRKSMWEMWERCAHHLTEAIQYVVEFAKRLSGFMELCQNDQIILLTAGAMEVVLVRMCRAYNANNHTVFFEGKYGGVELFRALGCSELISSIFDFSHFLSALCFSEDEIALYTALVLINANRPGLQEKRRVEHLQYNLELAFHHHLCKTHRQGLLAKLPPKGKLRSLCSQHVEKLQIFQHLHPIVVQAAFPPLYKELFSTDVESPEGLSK
#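 Schneider cells (Drosophila), stable Gal4 DBD–ROR gamma + UAS-luc; 1 hr cmpd preincubation; Cu2+ induction 700 uM final; 20 hr ambient; luminescence.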
# Starred values were filed as active, the others as inactive; u = inconclusive; x = no result given; [ ] = dose if it differs, or a comment. Unless noted, calls come from the whole dose curve; as a rule, active = well fitted curve in the direction sought with a large enough effect; inconclusive = small, poorly fitted or top-dose-only effect, or another doubt; inactive = no such curve, though single readings can be large; an effect the other way counts as inactive or inconclusive.
SMILES,p53 reactivation,Giardia kill,Gal4-VP16 FLuc,BRCA1 expr up,ELG1 DNA repair,RORg inh
Cn1ccc(C(=O)Nc2ccc(Br)cc2Br)n1,u,20,-3%,2.2µM*,u,-1%
Cc1[nH]c2ccccc2c1C(=O)CN(C)c1ccccc1,x,x,x,0%,x,x
COc1cccc(-c2ccc(NC(=O)C3CCCN(Cc4cnc(N(C)C)s4)C3)cc2)c1 (configuration not stated),7%,52,1%,2%,-21%,3%
CCn1c(N2CCC(Cc3ccccc3)CC2)nc2c1c(=O)[nH]c(=O)n2C,-23%,-21,-6%,-46%,u,37%
COc1ccc(N(C(=O)Cn2nnc3ccccc32)C(C(=O)NC(C)(C)C)c2ccc(OC)c(O)c2)cc1 (configuration not stated),-4%,4,-18%,-2%,20%,u
COc1cccc(CN(C)CC(=O)Nc2sc3c(c2C#N)CCC3)c1OC,23%,-5,5%,-3%,12µM*,1%
CCOC(=O)c1cnc2ccc(C(=O)OC)cc2c1Nc1ccc(N2CCOCC2)cc1,x,x,x,-21%,x,x
O=C1C(Cl)=C(NCc2ccco2)C(=O)c2ccccc21,x,11,x,-116%,x,x
CCOCc1[nH]c(=S)[nH]c(=O)c1Cc1ccc(OCC(C)C)cc1,-2%,1,12%,-44%,13%,-19%
NC(=O)C(c1cccc(Cl)c1)c1ncc(C(F)(F)F)cc1Cl (configuration not stated),7%,13,-2%,2%,4%,2%
CCOc1ccccc1N1CCN(C(=O)c2ccc3nc(N)sc3c2)CC1,0%,6,x,-78%,-15%,x
CCOC(=O)N1CCN(C(=S)NC(=O)C23CC4CC(CC(C4)C2)C3)CC1,5%,21,u,-8%,-19%,3.5µM*
CCCCn1c(SCC(=O)c2ccc3c(c2)NC(=O)CO3)nc2cc(S(N)(=O)=O)ccc21,-6%,3,-1%,-15%,16µM*,-3%
CSc1ccc(CN(C)Cc2nc3cc(C(F)(F)F)ccc3c(=O)[nH]2)cc1,-1%,-1,u,-16%,-11%,13µM*
Cc1cccc(-c2nn(-c3ccccc3)cc2C(=O)Nc2cccc(S(=O)(=O)NC3=NCCC3)c2)c1,-3%,15,x,-34%,u,x
Cc1[nH]nc2c1C(c1cc(Br)cs1)C(C#N)=C(N)O2 (configuration not stated),-20%,7,7.1µM*,-28%,u,0.71µM*
Cc1cc(C)n2nc3nc(N4CCCC4)nc(-c4ccccc4)c3c2n1,-14%,2,-1%,-32%,10µM*,11%
O=C(c1ccccc1)c1ccc(Sc2ccc([N+](=O)[O-])cc2)cc1,6%,-26,0%,0%,12µM*,-12%
COc1ccc(-n2nc(C(=O)NCC(=O)Nc3ccc(F)cc3)c3ccccc3c2=O)cc1,0%,5,-13%,-26%,u,u
Cc1ccc(Oc2ccc(NC(=O)c3ccco3)cc2)cc1,14%,-11,-3%,11µM*,u,31%[10 µM]
Cc1cc(C)cc(NC(=O)CCN2CCOCC2)c1,x,2,6%,17%,0%,-4%
CCOc1ccc2nnnn2n1,-7%,0,-2%,-13%,-24%,-25%
S=c1[nH]nc(COc2ccccc2)n1/N=C/c1ccc(Cl)cc1,-4%,13,-16%,-23%,-10%,u
Cc1nc(N2CCN(S(=O)(=O)c3cccc4nonc34)CC2)c2c3c(sc2n1)CCCC3,-1%,-5,4%,-3%,18µM*,-34%
COc1ccc(C(=O)Cn2c(Cl)nc3c2c(=O)n(C)c(=O)n3C)cc1,-2%,9,-10%,0%,16µM*,16%
SMILES,p53 reactivation,Giardia kill,Gal4-VP16 FLuc,BRCA1 expr up,ELG1 DNA repair,RORg inh
Cc1ccc[n+](/C(=C\C(=C=[N-])C#N)C(=O)c2ccc(Cl)cc2)c1,1%,18,u,-2%,2%,18µM*
O=C(COC(=O)CNC(=O)c1ccc(Cl)cc1Cl)Nc1cccc(S(=O)(=O)N2CCCC2)c1,-4%,-13,x,-29%,-10%,x
N#C/C(=C(\O)Cc1ccccc1)c1nc2ccccc2[nH]1,4%,0,u,-28%,u,2.8µM*
O=c1[nH]c(C2CCCCC2)nc2ccccc12,-4%,15,2%,-8%,0%,20%
CC(NC(=S)Nc1ccc([N+](=O)[O-])cc1)c1ccncc1 (configuration not stated),0%,-19,-4%,-8%,u,24%
O=S(=O)(O)c1cccc2c(N=Nc3ccc(O)c4ncccc34)cccc12,-6%,6,-16%,-11%,-11%,u
COCCn1c(C(=O)N(C)C)cc2c1C[C@H]1CN(C(=O)c3ccccc3)[C@@](Cc3ccc(F)cc3)(C(=O)OC)[C@@H]21,x,x,-6%,4%,x,21%
COc1ccc(C2NC(=S)NC3=C2N2CCC3CC2)cc1 (configuration not stated),0%,-10,1%,1%,u,-2%
COc1ccccc1N1CCN(C(=O)c2ccc(CSc3ccccc3)cc2)CC1,2%,-8,-25%,-8%,23µM*,-24%
O=C(O)c1cnn(-c2nc(-c3ccc(Br)cc3)cs2)c1C(F)(F)F,u,-5,u,5µM*,u,2%
CCc1ccc(-n2cc(-c3ccc([N+](=O)[O-])cc3)[nH]c2=S)cc1,u,3,u,-9%,27%,11µM*
CN1N/C(=C\c2ccccc2)N=C2C(=O)N(C)C(=O)N=C21,x,-105*,x,-53%,x,x
Cc1cccc(-n2ncc3c2CCCC3NC(=O)c2ccc[n+]([O-])c2)c1C (configuration not stated),-6%,10,u,-2%,u,34%
Cc1ccc(/C=C/c2nc3ccccc3s2)s1,30%,u,10µM*,-57%,u,u
Cc1ccc(CNC(=O)c2cc3c(=O)n4ccccc4nc3n(Cc3ccco3)c2=N)cc1,4%,2,2.8µM*,-24%,-3%,3.2µM*
COc1ccc(CN=C2NC(=O)CC(C(=O)Nc3ccc(F)cc3)S2)cc1 (configuration not stated),-7%,8,-2%,16%,-13%,22%
O=C(/C=C/c1ccc([N+](=O)[O-])cc1)Nc1ncc([N+](=O)[O-])s1,-6%,-82*,7.1µM*,u,u,u
Cc1cccc(N2CC(C(=O)OCc3ccc([N+](=O)[O-])cc3)CC2=O)c1 (configuration not stated),-3%,-6,-1%,12%,-24%,-1%
Cc1ccc(NCN2C(=O)C3CC=CCC3C2=O)cc1 (configuration not stated),9%,-15,-10%,57%,11%,-20%
Cc1[nH]nc(-c2ccc(O)c(C)c2O)c1Oc1ccccc1,1%,-4,u,-31%,u,u
CC(C)Cn1cc(NC(=O)N2CCN(c3cccc(C(F)(F)F)c3)CC2)c2ccccc2c1=O,x,x,x,-41%,x,x
CCN(Cc1ccccc1)c1ccc(/C=C(\C#N)c2ccccn2)cc1,u,-7,u,5µM*,u,u
O=C(COc1cc(F)ccc1[N+](=O)[O-])Nc1ccc(N2CCOCC2)cc1,0%,1,-11%,-5%,14%,7%
CCOc1ccc2nc(NC(=O)C3=NN(c4ccccc4)C(=O)CC3)sc2c1,5%,-6,18%,51%,-5%,2.8µM*
